Data reported in article PMC7862700, “An all-to-all approach to the identification of sequence-specific readers for epigenetic DNA modifications on cytosine”.

Assays:
Assay in all cases: DAPPL (digital affinity profiling via proximity ligation, sequencing); 10 mM Tris-HCl pH 7.5, 50 mM NaCl, 1 mM DTT, 4% glycerol, room temperature, 30 min; GST-TFs on glutathione beads, 16-mer random dsDNA library, 0.1% formaldehyde crosslink after washing; high values mean tight binding
Details in all cases: protein: recombinant; tags: N-terminal GST; dsDNA, one strand shown
ELK1 = molecular target: T1, ELK1 (Homo sapiens, UniProt P19419 1-428)
T1 sequence: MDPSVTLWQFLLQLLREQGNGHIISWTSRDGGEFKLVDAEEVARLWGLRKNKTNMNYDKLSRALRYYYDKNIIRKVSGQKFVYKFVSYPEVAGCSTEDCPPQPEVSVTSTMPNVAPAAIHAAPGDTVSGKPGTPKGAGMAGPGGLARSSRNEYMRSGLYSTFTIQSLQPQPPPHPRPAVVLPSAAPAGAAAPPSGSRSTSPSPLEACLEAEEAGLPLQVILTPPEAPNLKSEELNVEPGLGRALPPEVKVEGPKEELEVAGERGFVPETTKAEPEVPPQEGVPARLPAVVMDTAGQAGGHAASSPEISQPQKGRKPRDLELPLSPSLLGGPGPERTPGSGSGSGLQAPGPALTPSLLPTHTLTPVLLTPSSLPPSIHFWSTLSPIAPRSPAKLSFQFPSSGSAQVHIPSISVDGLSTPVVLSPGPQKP
Summary of the method: (§1)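 Yeast served to express human transcription factors as GST fusions, which were then captured on glutathione beads and labelled with DNA barcodes. Pooled with a tag-only sample, they were incubated with 200 nmole of a 16-mer random double-stranded DNA library for 30 min at room temperature in Tris/NaCl/DTT/glycerol buffer, washed, crosslinked with 0.1% formaldehyde, ligated by proximity, amplified by PCR and sequenced. Dividing each hexamer's read frequency for a factor by its frequency for the tag-only sample gives the binding signal.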

GABPA = molecular target: T2, GABPA (Homo sapiens, UniProt Q06546 1-454)
T2 sequence: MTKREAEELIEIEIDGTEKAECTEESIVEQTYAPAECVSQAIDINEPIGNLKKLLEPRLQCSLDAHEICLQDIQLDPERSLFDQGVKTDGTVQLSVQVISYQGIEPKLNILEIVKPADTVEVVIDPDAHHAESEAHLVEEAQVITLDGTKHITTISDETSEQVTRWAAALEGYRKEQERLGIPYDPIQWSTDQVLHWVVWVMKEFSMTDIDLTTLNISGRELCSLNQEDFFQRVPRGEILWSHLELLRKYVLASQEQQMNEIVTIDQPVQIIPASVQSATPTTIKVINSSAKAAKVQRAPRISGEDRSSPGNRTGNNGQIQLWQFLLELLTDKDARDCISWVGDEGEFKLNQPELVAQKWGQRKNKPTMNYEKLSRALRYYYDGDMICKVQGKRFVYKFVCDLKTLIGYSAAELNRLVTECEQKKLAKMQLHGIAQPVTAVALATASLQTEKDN
Summary of the method: as §1

ERG = molecular target: T3, ERG (Homo sapiens, UniProt P11308 1-479)
T3 sequence: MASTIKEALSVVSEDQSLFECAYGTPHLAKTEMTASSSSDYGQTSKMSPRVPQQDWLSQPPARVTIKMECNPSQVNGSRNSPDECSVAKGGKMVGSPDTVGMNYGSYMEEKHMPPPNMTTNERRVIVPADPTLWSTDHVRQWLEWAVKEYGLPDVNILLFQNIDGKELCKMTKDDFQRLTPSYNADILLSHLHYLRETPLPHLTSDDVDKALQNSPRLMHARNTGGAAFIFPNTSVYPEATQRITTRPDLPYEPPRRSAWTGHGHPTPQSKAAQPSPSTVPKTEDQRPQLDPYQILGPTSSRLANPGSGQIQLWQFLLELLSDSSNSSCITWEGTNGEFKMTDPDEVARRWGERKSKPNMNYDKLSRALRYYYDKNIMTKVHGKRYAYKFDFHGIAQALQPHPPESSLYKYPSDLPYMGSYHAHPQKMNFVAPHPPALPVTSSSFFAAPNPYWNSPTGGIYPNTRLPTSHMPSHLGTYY
Summary of the method: as §1

ELF1 = ELF1 (Homo sapiens, UniProt P32519 1-619)
Summary of the method: as §1

SPIB = SPIB (Homo sapiens, UniProt Q01892 1-262)
Summary of the method: as §1

FEV = molecular target: T4, FEV (Homo sapiens, UniProt Q99581 1-238)
T4 sequence: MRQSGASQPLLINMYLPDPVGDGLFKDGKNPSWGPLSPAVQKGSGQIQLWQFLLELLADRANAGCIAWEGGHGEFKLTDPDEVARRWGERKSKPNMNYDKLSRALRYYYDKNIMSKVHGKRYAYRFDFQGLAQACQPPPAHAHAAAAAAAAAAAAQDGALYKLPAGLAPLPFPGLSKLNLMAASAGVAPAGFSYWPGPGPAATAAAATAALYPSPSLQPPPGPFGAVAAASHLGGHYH
Summary of the method: as §1

ETV5 = ETV5 (Homo sapiens, UniProt P41161 1-510)
Summary of the method: as §1

ELF4 = ELF4 (Homo sapiens, UniProt Q99607 1-663)
Summary of the method: as §1

ELK4 = molecular target: T5, ELK4 (Homo sapiens, UniProt P28324-2 1-405)
T5 sequence: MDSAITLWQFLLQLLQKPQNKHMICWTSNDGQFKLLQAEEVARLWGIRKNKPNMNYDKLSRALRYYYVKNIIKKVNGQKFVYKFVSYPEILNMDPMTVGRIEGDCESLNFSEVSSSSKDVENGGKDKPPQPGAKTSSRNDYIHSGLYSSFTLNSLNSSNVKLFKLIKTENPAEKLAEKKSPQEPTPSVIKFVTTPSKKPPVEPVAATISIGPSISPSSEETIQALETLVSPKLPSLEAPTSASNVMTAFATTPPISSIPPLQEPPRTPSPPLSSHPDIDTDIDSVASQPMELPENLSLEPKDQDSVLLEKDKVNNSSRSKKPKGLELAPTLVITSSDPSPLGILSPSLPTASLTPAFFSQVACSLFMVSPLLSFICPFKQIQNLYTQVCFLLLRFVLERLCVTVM
Summary of the method: as §1

ETV2 = molecular target: T6, ETV2 (Homo sapiens, UniProt O00321 1-342)
T6 sequence: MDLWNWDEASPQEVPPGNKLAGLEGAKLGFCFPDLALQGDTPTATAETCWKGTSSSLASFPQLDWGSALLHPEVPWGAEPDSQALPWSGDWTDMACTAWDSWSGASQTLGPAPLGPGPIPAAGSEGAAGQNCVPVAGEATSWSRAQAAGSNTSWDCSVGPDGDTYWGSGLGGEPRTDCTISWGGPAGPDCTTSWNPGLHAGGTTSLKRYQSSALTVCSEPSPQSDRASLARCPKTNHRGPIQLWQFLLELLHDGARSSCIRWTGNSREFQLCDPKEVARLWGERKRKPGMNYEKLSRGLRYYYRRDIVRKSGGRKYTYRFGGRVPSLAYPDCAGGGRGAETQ
Summary of the method: as §1

ETV1 = ETV1 (Homo sapiens, UniProt P50549 1-477)
Summary of the method: as §1

ETV3L = molecular target: T7, ETV3L (Homo sapiens, UniProt Q6ZN32 1-361)
T7 sequence: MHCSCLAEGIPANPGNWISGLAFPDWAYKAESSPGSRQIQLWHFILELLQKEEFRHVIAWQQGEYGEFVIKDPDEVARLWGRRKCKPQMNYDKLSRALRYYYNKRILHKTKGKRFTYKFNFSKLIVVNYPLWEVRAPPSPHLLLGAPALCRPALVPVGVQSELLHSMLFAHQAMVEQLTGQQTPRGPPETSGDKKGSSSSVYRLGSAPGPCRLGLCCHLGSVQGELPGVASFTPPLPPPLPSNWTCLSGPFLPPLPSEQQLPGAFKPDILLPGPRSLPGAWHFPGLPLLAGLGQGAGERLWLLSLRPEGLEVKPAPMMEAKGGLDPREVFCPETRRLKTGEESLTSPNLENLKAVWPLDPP
Summary of the method: as §1

ETS2 = molecular target: T8, ETS2 (Homo sapiens, UniProt P15036 1-469)
T8 sequence: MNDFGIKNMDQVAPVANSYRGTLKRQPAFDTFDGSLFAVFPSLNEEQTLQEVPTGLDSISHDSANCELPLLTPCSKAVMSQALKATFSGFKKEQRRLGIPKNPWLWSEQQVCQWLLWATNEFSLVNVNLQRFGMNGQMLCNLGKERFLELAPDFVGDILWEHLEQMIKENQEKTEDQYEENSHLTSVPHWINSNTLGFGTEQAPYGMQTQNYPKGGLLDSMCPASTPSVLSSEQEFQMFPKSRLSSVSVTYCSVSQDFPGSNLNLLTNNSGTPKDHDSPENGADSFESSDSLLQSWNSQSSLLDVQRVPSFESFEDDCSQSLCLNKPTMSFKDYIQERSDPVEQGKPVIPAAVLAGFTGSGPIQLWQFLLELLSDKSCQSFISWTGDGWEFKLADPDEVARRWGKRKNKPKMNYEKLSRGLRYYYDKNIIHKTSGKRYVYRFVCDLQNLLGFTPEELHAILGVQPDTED
Summary of the method: as §1

ETV3 = molecular target: T9, ETV3 (Homo sapiens, UniProt P41162-2 1-143)
T9 sequence: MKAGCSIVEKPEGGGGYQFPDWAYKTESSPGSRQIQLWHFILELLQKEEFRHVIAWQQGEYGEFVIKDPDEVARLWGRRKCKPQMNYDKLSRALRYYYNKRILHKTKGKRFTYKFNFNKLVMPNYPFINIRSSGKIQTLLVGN
Summary of the method: as §1

ETV6 = ETV6 (Homo sapiens, UniProt P41212 1-452)
Summary of the method: as §1

Chain of ETV1 (P50549 whole entry): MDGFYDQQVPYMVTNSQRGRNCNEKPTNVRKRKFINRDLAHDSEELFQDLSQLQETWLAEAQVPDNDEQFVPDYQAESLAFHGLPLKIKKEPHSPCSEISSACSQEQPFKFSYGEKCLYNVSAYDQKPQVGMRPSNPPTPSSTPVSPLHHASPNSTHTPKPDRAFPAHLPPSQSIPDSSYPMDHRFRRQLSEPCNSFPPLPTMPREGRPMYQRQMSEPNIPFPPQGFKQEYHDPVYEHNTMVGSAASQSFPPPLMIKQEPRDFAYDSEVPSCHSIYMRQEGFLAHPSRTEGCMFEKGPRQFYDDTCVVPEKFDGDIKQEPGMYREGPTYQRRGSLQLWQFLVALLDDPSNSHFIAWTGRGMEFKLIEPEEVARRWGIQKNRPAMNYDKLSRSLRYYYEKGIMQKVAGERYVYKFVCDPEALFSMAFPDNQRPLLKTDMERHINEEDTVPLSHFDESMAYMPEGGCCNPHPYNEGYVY
Chain of ELF4 (Q99607 whole entry): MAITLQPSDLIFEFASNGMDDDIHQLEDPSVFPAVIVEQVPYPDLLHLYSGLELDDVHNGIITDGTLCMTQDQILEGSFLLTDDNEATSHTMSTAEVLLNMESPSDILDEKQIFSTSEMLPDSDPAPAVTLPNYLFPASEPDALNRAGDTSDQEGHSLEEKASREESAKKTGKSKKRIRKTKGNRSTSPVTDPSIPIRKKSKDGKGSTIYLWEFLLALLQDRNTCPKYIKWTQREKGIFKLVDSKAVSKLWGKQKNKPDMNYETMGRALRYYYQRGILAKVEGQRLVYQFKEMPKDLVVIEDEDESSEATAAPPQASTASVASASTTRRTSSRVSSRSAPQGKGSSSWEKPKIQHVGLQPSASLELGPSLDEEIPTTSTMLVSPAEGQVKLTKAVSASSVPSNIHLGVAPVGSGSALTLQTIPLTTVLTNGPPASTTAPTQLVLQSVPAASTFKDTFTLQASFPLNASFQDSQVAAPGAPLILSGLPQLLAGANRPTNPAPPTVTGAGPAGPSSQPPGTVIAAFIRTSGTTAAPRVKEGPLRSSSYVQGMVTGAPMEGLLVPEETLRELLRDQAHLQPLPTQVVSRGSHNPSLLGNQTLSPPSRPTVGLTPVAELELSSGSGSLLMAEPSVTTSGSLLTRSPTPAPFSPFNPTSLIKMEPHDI
Chain of SPIB (Q01892 whole entry): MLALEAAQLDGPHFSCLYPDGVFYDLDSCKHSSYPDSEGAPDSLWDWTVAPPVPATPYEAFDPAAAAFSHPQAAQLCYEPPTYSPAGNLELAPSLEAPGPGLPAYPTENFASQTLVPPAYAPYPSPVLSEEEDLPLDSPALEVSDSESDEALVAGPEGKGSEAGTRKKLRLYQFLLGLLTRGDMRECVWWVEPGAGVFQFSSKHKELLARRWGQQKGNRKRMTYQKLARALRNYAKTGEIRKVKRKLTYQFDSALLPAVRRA
Chain of ELF1 (P32519 whole entry): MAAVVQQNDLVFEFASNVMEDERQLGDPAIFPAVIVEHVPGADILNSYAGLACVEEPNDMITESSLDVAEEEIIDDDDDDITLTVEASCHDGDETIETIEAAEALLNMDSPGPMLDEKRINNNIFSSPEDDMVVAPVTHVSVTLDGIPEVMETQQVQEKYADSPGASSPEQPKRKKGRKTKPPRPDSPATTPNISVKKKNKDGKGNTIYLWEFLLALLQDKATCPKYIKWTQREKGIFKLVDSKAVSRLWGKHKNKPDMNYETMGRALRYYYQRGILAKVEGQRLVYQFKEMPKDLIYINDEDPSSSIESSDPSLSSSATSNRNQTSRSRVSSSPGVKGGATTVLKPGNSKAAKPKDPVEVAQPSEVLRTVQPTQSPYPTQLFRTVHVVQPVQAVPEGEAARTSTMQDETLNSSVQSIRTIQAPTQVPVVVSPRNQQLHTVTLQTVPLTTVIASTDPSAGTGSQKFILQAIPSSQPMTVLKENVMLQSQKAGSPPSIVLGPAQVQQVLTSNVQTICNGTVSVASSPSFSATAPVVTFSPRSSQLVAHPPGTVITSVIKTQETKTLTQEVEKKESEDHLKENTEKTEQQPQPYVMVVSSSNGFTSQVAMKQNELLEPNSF
Chain of ETV5 (P41161 whole entry): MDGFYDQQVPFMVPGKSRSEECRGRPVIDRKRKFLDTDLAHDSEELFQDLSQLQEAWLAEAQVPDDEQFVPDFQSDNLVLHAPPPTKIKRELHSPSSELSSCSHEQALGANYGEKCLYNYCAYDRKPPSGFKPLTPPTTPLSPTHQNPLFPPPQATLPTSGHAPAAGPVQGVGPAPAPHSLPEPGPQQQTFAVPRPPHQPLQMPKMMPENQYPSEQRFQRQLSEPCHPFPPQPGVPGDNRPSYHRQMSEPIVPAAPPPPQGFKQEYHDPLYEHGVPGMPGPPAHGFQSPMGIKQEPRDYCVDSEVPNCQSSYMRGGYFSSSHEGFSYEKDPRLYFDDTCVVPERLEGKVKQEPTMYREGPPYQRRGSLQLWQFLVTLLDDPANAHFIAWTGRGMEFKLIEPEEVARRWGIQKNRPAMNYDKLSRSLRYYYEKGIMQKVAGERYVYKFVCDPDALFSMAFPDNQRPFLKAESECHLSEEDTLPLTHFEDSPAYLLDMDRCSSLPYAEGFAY
Chain of ETV6 (P41212 whole entry): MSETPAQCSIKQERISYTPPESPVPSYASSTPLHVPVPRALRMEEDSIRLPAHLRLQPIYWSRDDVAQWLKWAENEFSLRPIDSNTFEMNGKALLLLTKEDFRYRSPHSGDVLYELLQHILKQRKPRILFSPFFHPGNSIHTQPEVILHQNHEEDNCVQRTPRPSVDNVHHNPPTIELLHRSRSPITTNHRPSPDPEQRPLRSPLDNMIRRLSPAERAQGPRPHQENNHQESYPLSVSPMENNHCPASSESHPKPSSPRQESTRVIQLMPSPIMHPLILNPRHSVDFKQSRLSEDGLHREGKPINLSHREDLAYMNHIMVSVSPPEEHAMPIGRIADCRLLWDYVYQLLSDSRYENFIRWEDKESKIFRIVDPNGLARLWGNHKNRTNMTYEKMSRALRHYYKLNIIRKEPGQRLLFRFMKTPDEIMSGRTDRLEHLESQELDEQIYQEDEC

CCCTGA
binding signal (ELK1): 1.18 fold enrichment (6-mer frequency, TF over GST control) | binding signal (GABPA): 1.05 fold enrichment (6-mer frequency, TF over GST control) | binding signal (ERG): 1.04 fold enrichment (6-mer frequency, TF over GST control) | binding signal (ELF1): 1.06 fold enrichment (6-mer frequency, TF over GST control) | binding signal (SPIB): 1.1 fold enrichment (6-mer frequency, TF over GST control) | binding signal (FEV): 1.04 fold enrichment (6-mer frequency, TF over GST control) | binding signal (ETV5): 1.07 fold enrichment (6-mer frequency, TF over GST control) | binding signal (ELF4): 1.05 fold enrichment (6-mer frequency, TF over GST control) | binding signal (ELK4): 1.1 fold enrichment (6-mer frequency, TF over GST control) | binding signal (ETV2): 1.17 fold enrichment (6-mer frequency, TF over GST control) | binding signal (ETV1): 1.09 fold enrichment (6-mer frequency, TF over GST control) | binding signal (ETV3L): 1.04 fold enrichment (6-mer frequency, TF over GST control) | binding signal (ETS2): 1.02 fold enrichment (6-mer frequency, TF over GST control) | binding signal (ETV3): 1.01 fold enrichment (6-mer frequency, TF over GST control) | binding signal (ETV6): 1.05 fold enrichment (6-mer frequency, TF over GST control)
